Screening results (PubChem)
FEN1 inhibitor: inhibitors of human flap endonuclease 1; hit rate 0.35% among 390,000; P39748; Recombinant FEN1 flap cleavage, fluorescence, 15 min; Potency, µM (highest dose often 114 µM), inactives show at the highest dose activity change, negative = inhibition, actives largely listed as inhibitors; AID 588795; also: % is scaled to controls: 0 for no effect and ±100 for the full control effect; nearly all actives have a fitted effect of over 65% in size
Target sequence (P39748 whole entry, looked up): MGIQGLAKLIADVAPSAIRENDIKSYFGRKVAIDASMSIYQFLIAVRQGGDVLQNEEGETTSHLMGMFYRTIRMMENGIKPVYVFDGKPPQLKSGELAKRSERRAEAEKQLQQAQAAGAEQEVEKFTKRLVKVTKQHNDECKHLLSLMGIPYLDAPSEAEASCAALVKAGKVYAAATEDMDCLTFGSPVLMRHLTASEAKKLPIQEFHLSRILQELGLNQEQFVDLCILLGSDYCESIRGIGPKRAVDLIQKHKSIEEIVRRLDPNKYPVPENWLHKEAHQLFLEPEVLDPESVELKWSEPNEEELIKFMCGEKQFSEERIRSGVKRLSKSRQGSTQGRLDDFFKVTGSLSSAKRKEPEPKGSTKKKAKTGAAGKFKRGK
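Potency values derive from four-parameter Hill fits of normalized qHTS data. The reaction used 10 nM FEN1 preincubated 15 min at room temperature with compound, then 50 nM DNA substrate, read at 0 and 15 min.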
Pol beta inh: blocks human DNA polymerase beta activity | Pol beta primer extension/strand displacement, fluorescence kinetic | Potency, µM (top dose mostly 114 µM), inactives show top-dose activity change, negative = inhibition, usual class: inhibitors | hit rate 1.3% among 340,000; also: % is scaled to controls: 0 for no effect and ±100 for the full control effect
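Human Pol beta at 10 nM; strand-displacement substrate 50 nM final. Compound exposure 15 min at room temperature before start, reaction 10 min at room temperature.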
POLI inh: DNA polymerase iota (human) inhibition; AID 588590; Pol iota fluorescent replication assay, 10 min; Q9UNA4; Potency, µM (highest dose often 115 µM), inactives show at the top dose activity, negative = inhibition, most hits filed as inhibitors; hit rate 1% among 390,000
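Fluorescent replication assay read twice, at 0 min and 10 min after adding 50 nM (final) substrate. Enzyme (10 nM) and compounds were first incubated 15 min at room temperature; enzyme-free buffer wells were negative controls.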
WRN helicase inh-1: inhibitors of human WRN helicase; Q14191; WRN helicase unwinding, fluorescent forked duplex, kinetic; Potency, µM (highest dose often 114 µM), for inactives: at the top dose activity change, negative = inhibition, actives largely listed as inhibitors; hit rate 0.46% among 360,000; also: % is scaled to controls: 0 for no effect and ±100 for the full control effect; nearly all actives have a fitted effect of over 55% in size
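WRN at 20 nM final was preincubated with compound for 15 min at room temperature; reaction started with 100 nM forked duplex oligonucleotide carrying fluorophore and quencher plus 2 mM ATP (final). Unwinding followed kinetically by red fluorescence (ex 525/em 598 nm).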
POLH inh: inhibitors of human DNA polymerase eta | Q9Y253 | recombinant Pol eta, fluorescent DNA replication assay | Potency, µM (doses to about 114 µM), for inactives: at the top dose activity change, negative = inhibition, usual class: inhibitors | AID 588591 | hit rate 1.2% among 390,000; also: % is scaled to controls: 0 for no effect and ±100 for the full control effect
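Pol eta (10 nM) was preincubated with compounds for 15 min at room temperature, after which fluorescent replication substrate (50 nM final) was added to start the reaction. Fluorescence was read kinetically at 0 and 10 min.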
Pol kappa inh: inhibitors of human DNA polymerase kappa | purified Pol kappa, fluorescent DNA synthesis assay, 10 min | Potency, µM (top dose mostly 107 µM), without a hit: at the top dose activity, negative = inhibition, usual class: inhibitors | hit rate 0.53% among 400,000; also: % is scaled to controls: 0 for no effect and ±100 for the full control effect
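Enzyme at 10 nM met test compounds for 15 min at room temperature. Substrate addition (50 nM final) began the reaction, which was monitored by fluorescence at 0 and 10 min.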
WRN helicase inh-2: confirmation of human WRN helicase inhibitors | hit rate 63% among 610 | shares compounds with WRN helicase inh-1 | Potency, µM (highest dose often 57.1 µM), for the others: top-dose activity, negative = inhibition, actives largely listed as inhibitors | AID 720497 | WRN helicase DNA unwinding, fluorescence kinetic; also: nearly all actives have a fitted effect of over 65% in size
TO DNA binding: DNA binding via thiazole orange displacement; shares compounds with WRN helicase inh-1; thiazole orange DNA binding displacement, fluorescence; Potency, µM (titrated, usually from 57.1 µM), inactives show top-dose activity change, negative = inhibition, hits mostly inhibitors; hit rate 10% among 610;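 also: drop in dye fluorescence marks compound binding to DNA; % is scaled to controls: 0 for no effect and ±100 for the full control effect; nearly all actives have a fitted effect of over 60% in size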
BLM counter: blocks human BLM helicase in WRN counterscreen. shares compounds with WRN helicase inh-1. Recombinant BLM helicase DNA unwinding, red fluorescence. Potency, µM (titrated, usually from 57.1 µM), inactives show top-dose activity change, negative = inhibition, hits mostly inhibitors. hit rate 60% among 610. AID 720503; also: nearly all actives have a fitted effect of over 60% in size
* = called active by the depositor; ? = inconclusive; nt = no result given; [ ] = dose if it differs, or a comment. Rows were chosen to be rich in hits. Some 2.4% of all compounds tested hit in one or more screens of this group. Calls follow the shape of the dose curve; as a rule, active = well fitted curve in the direction sought with a large enough effect; inconclusive = small, poorly fitted or top-dose-only effect, or another doubt; inactive = no such curve, though single readings can be large; an effect the other way counts as inactive or inconclusive. Potency is read from the fitted curve at half-maximal effect.

SMILES | FEN1 inhibitor | Pol beta inh | POLI inh | WRN helicase inh-1 | POLH inh | Pol kappa inh | WRN helicase inh-2 | TO DNA binding | BLM counter
COc1ccc(/C=C2/C(=O)ON=C2C)cc1Cl | -1% | 7% | 17% | ? | 4% | 2% | -8% | -7% | 3%
Cn1nc(-c2ccc(OCC(=O)Nc3cccnc3)cc2)c2ccccc2c1=O | -3% | -10% | -6% | -3% | -4% | -8% | nt | nt | nt
Cc1nnc(Sc2cc(NCCCO)c([N+](=O)[O-])c3nonc23)s1 | 45µM* | -17% | 13µM* | 22µM* | 79µM* | -20% | ? | -13% | ?
O=C(NCCCN1CCOCC1)c1sc2cc([N+](=O)[O-])ccc2c1Cl | ? | 89% | 59% | 28µM* | -14% | -1% | -12% | -15% | ?
CN=C(NC#N)NCCSC[C@H]1N=CN=C1C | nt | nt | nt | nt | nt | -13%[12 µM] | nt | nt | nt
COc1cccc(/C=c2/[nH]c(=O)/c(=C\c3cccc(OC)c3OC)[nH]c2=O)c1OC | -6% | nt | 2% | nt | nt | -4% | nt | nt | nt
CC(Oc1ccccc1Cl)C(=O)Nc1ccc(S(=O)(=O)N2CCN(C)CC2)cc1 (centres undefined) | ? | nt | ? | 32µM* | 5% | -3% | -20% | -7% | -29%
CN(C)C(=O)Nc1ccc(Oc2ccc(Cl)cc2)cc1 | nt | nt | nt | nt | nt | 12%[60.1 µM] | nt | nt | nt
CC(C)(C)n1ncc2c(=O)n(Cc3cccc(Oc4ccccc4)c3)cnc21 | 5% | nt | 2% | nt | nt | 10% | nt | nt | nt
CC1CCN(CC(=O)Nc2ccc(S(=O)(=O)N3CCC(C)CC3)cc2)CC1 | -8% | -3% | 45% | ? | -25% | -4% | nt | nt | nt
CCOc1cc2[nH]c(=O)n(CCCC(=O)N3CCN(c4ccc(OC)cc4)CC3)c(=O)c2cc1OCC | -17% | 25% | 20% | nt | -2% | 1%[60.1 µM] | nt | nt | nt
O=C1C(=Cc2cn(-c3ccccc3)nc2-c2ccc(OCc3ccccc3)cc2)SC(=S)N1CCS(=O)(=O)O | nt | nt | nt | 25µM* | nt | nt | 11µM* | -29% | 6.8µM*
O=C(O)c1cc(NS(=O)(=O)c2ccc(N3CCOCC3)c([N+](=O)[O-])c2)cc(C(=O)O)c1 | -1% | -2% | 7% | -18% | 4% | -7% | nt | nt | nt
Cc1nc(C)c(-c2ccc(SCC(=O)Nc3ccc(C)c(Cl)c3)nn2)s1 | -2% | 1% | 28% | -13% | -8% | -2% | nt | nt | nt
O=C(/C=C/c1cccs1)Nc1scc(-c2ccccc2)c1C(=O)O | ? | ? | 2.5µM* | 32µM* | 79µM* | -19% | ? | -16% | 22µM*
COC(=O)C(Cc1c[nH]c2ccccc12)NC(=O)c1cc(-c2ccc(OC)c(OC)c2)oc1C (centres undefined) | 79µM* | -17% | ? | 89µM* | ? | -26% | -25% | 8% | -19%
CCn1c(C)cc(/C=C2\NC(=O)N(CC(=O)Nc3ccc(F)cc3)C2=O)c1C | -2% | 1% | 62% | -3% | -22% | -6% | nt | nt | nt
COc1ccc(C(=O)Nc2nc(-c3ccc([N+](=O)[O-])cc3)c(-c3ccc(OC)cc3)s2)cc1 | -25% | 68% | -6% | ? | ? | ? | -11% | 5% | -11%
O=C(c1csnn1)N1CCC2(CC1)CCN(c1ncccn1)CC2 | nt | nt | nt | nt | nt | 1%[60.1 µM] | nt | nt | nt
CC(=O)NC1CC(=O)N(c2ccc3c(c2)OCCO3)C1 (centres undefined) | 24% | 5% | -4% | nt | 15% | -7%[60.1 µM] | nt | nt | nt
ClC(Cl)(c1nnnn1-c1ccccc1)c1nnnn1-c1ccccc1 | 50µM* | 3% | 14µM* | 6.3µM* | 2% | -5% | ? | 2% | ?
CCc1cccc(NCc2ccccc2-c2nnc(-c3ccccc3Cl)o2)c1 | -7% | 6% | 27% | nt | ? | 11% | nt | nt | nt
CC1(C)Cc2c(C#N)c(N3CCN(C(=O)c4ccccc4Cl)CC3)nc(-c3ccco3)c2CS1 | -4% | 20µM* | ? | 35µM* | 10µM* | 79µM* | -13% | 2% | ?
COC(=O)c1ccc(COc2ccc3c(C)c(C)c(=O)oc3c2C)o1 | 10% | 7% | 0% | -1% | -10% | -1% | nt | nt | nt
COc1ccccc1CNS(=O)(=O)c1ccc(F)c(C(=O)Nc2cc(Cl)ccc2OC)c1 | 11% | -3% | -18% | nt | -16% | 0%[60.1 µM] | nt | nt | nt
SMILES | FEN1 inhibitor | Pol beta inh | POLI inh | WRN helicase inh-1 | POLH inh | Pol kappa inh | WRN helicase inh-2 | TO DNA binding | BLM counter
COc1ccc(OC)c(/C=N/Nc2nc(C)cc(=O)[nH]2)c1 | -16% | ? | 100% | 89µM* | ? | -23% | -13% | -4% | -20%
Cc1cc(NS(=O)(=O)c2ccc(NC(=O)/C=C/c3ccc(Br)cc3)cc2)no1 | -2% | 12% | 14% | ? | 6% | -2% | -27% | -14% | ?
c1ccc(OCc2nn3c(-c4n[nH]c5c4CCC5)nnc3s2)cc1 | -1% | ? | ? | -25% | ? | -26% | nt | nt | nt
C=CCn1c(SCC(=O)O)nnc1-c1cccc(Cl)c1 | 36% | -3% | ? | -10% | -15% | -2% | nt | nt | nt
COc1cc(/C=C2/SC(=S)N(CC(=O)O)C2=O)ccc1OC(=O)c1cccs1 | 0% | -13% | ? | ? | ? | -17% | ? | -13% | -17%
COc1ccc(CNC(=O)CN2N=C(c3ccccc3)CCC2=O)c(OC)c1 | 0% | -1% | -9% | nt | -7% | -1%[60.1 µM] | nt | nt | nt
Cc1ccc(-n2ncc(C(=O)NCCc3ccsc3)c2C2CCN(C(=O)OC(C)(C)C)CC2)c(C)c1 | -1% | -14% | -11% | nt | -15% | -3% | nt | nt | nt
Cc1cc(=O)oc2cc(Oc3ccc(C(N)=O)cc3[N+](=O)[O-])ccc12 | 11% | 12% | ? | ? | -9% | -20% | ? | -9% | -17%
COc1cc(/C=N/Nc2nc(Nc3ccccc3)nc(-n3nc(C)cc3C)n2)cc(OC)c1OC | -9% | -3% | -14% | ? | -25% | -34% | 6.8µM* | 78% | 2.7µM*
Cc1nc2c(cc1C(=O)N/N=C/c1ccc(O)c(O)c1)c(=O)n(C)c(=O)n2C | -7% | 45µM* | ? | ? | ? | -26% | ? | -4% | ?
Cc1ccc(-c2cc(C(=O)O)c3cc(Br)ccc3n2)o1 | -14% | 22µM* | ? | 35µM* | 20µM* | ? | 15µM* | -10% | ?
CCCCC(=O)NC(=S)Nc1cccc(C(=O)O)c1 | 14% | 6% | 1% | -3% | -23% | -13% | nt | nt | nt
